# According to the supplement of paper PMC7156485:
# ± gives the standard deviation of the averaged measurements.
# Tested on: HCC1569
# Test: cell number relative to DMSO (% of DMSO); higher = more cells (less growth inhibition / toxicity)
# Settings: concentration: 10 µM; 24 h
# Method in brief: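 After 24 h at 37 °C with compounds at 10 µM, in triplicate, HCC1569 and TDF cells were fixed with 3.7% formaldehyde. Immunostaining used a rabbit anti-H1.0 antibody and an AlexaFluor 647 secondary, with DAPI, and six fields per well were imaged at ×10. H1.0 nuclear intensity or cell number is presented as percent of the plate control, from the median of replicates, with HCC1569 values smoothed for positional effects.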
# 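Note: TDF denotes transformed human dermal fibroblasts of mesenchymal origin.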
row,Structure (SMILES),cell number
1,"CC=C1C2C=C(C)CC1(N)c1ccc(=O)[nH]c1C2 (single isomer, unassigned; (-)) [(-)-Huperazine]",98.2
2,CN1CCC(c2c(O)cc(O)c3c(=O)cc(-c4ccccc4Cl)oc23)C(O)C1 (centres undefined) [Alvocidib],59.4
3,COC1(NC(=O)CSCC#N)C(=O)N2C(C(=O)[O-])=C(CSc3nnnn3C)CSC21.[Na+] (centres undefined) [Cefmetazole sodium],101
4,"Cl.Cl.Cl.NCCC1CCCC(CCN)N1 (centres undefined) [MDL 26,630 trihydrochloride]",104
5,CC12CCC3c4ccc(O)cc4CCC3C1CCC2=O (centres undefined) [Estrone],102 ± 4.7
6,COc1cc2c(cc1OC)-c1cc(=Nc3c(C)cc(C)cc3C)n(C)c(=O)n1CC2.Cl [Trequinsin.HCl],102
7,Cn1cc(C2=C(c3cn(CCCSC(=N)N)c4ccccc34)C(=O)NC2=O)c2ccccc21,53.9
8,O=C(O)C1=CC(=NNc2ccc(S(=O)(=O)Nc3ccccn3)cc2)C=CC1=O [Sulfasalazine],106
9,C#CCNCc1cc2cc(OCc3ccccc3)ccc2[nH]1 [N-((5-(benzyloxy)-1H-indol-2-yl)methyl)prop-2-yn-1-amine],82.8
10,O=C(COc1ccc(Cl)cc1)NC1CCC(NC(=O)COc2ccc(Cl)cc2)CC1 (centres undefined),104
11,O=C(O)C=CC(=O)O.c1cnc(N2CCN(Cc3ccc4c(c3)OCO4)CC2)nc1 [Piribedil maleate],101
12,CC(C)(C)NCC(O)COc1cccc2[nH]c(=O)[nH]c12.Cl (racemic),97.7
13,C=C1OC(CO)(n2cnc3c(N)ncnc32)C(O)C1O (centres undefined) [Decoyinine],107
14,COc1ccc(N2C(=O)CSC2c2cccc(Br)c2)c(OC)c1 (centres undefined),59.5
15,O=C(Nc1ccc(S(=O)(=O)Nc2nccs2)cc1)C(c1ccccc1)c1ccccc1,93.6
16,COC(=O)N=NC=C1C=[N+]([O-])c2ccccc2N1O [Carbadox],104
17,CCOC(=O)C(C)(C)Oc1ccc(Cl)cc1 [Clofibrate],102 ± 2.9

row,Structure (SMILES),cell number
1,CC1OC(OC2C(Oc3cc(O)c4c(=O)cc(-c5ccc(O)cc5)oc4c3)OC(CO)C(O)C2O)C(O)C(O)C1O (centres undefined) [Rhoifolin],102
2,Br.Br.N=C(N)SCCN [2-(2-Aminoethyl)isothiourea dihydrobromide],99.2
3,Cc1ccccc1C(=O)c1ccc(Nc2ccc(Br)cc2N)cc1Cl,97.3
4,COc1nccc(-c2c(-c3ccc(F)cc3)ncn2C2CCC(O)CC2)n1 (centres undefined),100
5,"COc1cc2c3cc1Oc1cc(ccc1O)CC1c4c(cc(OC)c(O)c4Oc4ccc(cc4)CC3N(C)CC2)CC[N+]1(C)C.Cl.[Cl-] (single isomer, unassigned; (+)) [(+)-Tubocuraraine chloride]",108
6,CC1Cc2ccccc2N1NC(=O)c1ccc(Cl)c(S(N)(=O)=O)c1 (centres undefined) [Indapamide],106
7,Clc1ccc2c(c1)CCc1cccnc1C2=C1CCNCC1 [Desloratadine],98.1
8,Nc1ncnc2c1C(=O)N(c1ccc(C3CCC(CC(=O)O)CC3)cc1)CCO2 (centres undefined),103
9,"CC(C)=CCC(OC(=O)C=C(C)C)C1=CC(=O)c2c(O)ccc(O)c2C1=O (stereo not drawn) [Shikonin beta,beta-dimethylacrylate]",25.4
10,O=C1C=C(CO)OCC1=O [5-hydroxy-2-(hydroxymethyl)-4H-pyran-4-one],105
11,COc1ccccc1N1CCN(CCCCNC(=O)c2ccc3ccccc3c2)CC1 [N-{4-[4-(2-methoxyphenyl)-1-piperazinyl]butyl}-2-naphthamide],96.6
12,O=C(C=Cc1ccc(O)c(O)c1)OCCc1ccccc1,74.8 ± 3.7
13,COc1cc2ncnc(Nc3ccc(OCc4ccccc4)cc3)c2cc1OC [EGFR/ErbB-2 Inhibitor],88.7
14,O=c1cc(N2CCOCC2)oc2c(-c3ccccc3)cccc12,83.3
15,COc1cc(CCC(C)=O)ccc1O [Vannilylacetone],105
16,Cc1cccc(C=Cc2ccccc2)n1,101
17,COc1ccccc1N1CCN(CCCCNS(=O)(=O)c2cccc3c(N(C)C)cccc23)CC1.O=C(O)C=CC(=O)O [Cortexolone maleate],85.1
